Pf growth 48h – P. falciparum growth inhibition at 48 hours (one generation). P. falciparum luciferase growth in erythrocytes, 48 h. Potency, µM (titrated, usually from 28.7 µM), inactives show top-dose activity change, negative = inhibition, usual class: inhibitors. actives 5.9% (n = 310,000). AID 504832
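Read-out is firefly luciferase luminescence from an integrated reporter in P. falciparum, so falling signal marks reduced parasite growth. Infected erythrocytes were at 2% hematocrit and 0.1% parasitemia (final) in Albumax-supplemented RPMI 1640.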
Pf growth 96h – inhibits malaria parasite growth, 96 h | Potency, µM (series often up to 28.7 µM), for inactives: top-dose activity change, negative = inhibition, hits mostly inhibitors | actives 6.9% (n = 320,000) | P. falciparum luciferase reporter growth, 96 h
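P. falciparum expressing integrated firefly luciferase grown in erythrocytes (2% hematocrit, 0.05% parasitemia final) with compounds for 96 hours at 37 C, 5% CO2. Growth inhibition read as loss of luminescence after adding luciferase detection reagent.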
VACV Venus inh – inhibitors of vaccinia virus (Venus reporter). Vaccinia virus Venus reporter expression, fluorescence. Potency, µM (titrated, usually from 36.5 µM), for inactives: at the top dose activity change, negative = inhibition, actives largely listed as inhibitors. actives 0.46% (n = 330,000); calls by dose curve; tested in A549 cells; also: nearly all actives have a fitted effect of over 30% in size
AMA1 RON2 block – disrupts binding of P. falciparum AMA1 to RON2. AlphaScreen AMA1-biotinylated RON2 peptide binding. Potency, µM (titrated, usually from 58.2 µM), inactives show top-dose activity change, negative = inhibition, actives largely listed as inhibitors. actives 0.2% (n = 360,000);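 also: 0% = vehicle wells and -100% = peptide control; nearly all actives have a fitted effect of over 45% in size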
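AMA1 (3D7) with his tag at 25 nM final met compounds first, then biotinylated RON2 peptide at 25 nM; detection used donor plus acceptor beads, 10 µg/mL apiece, read by AlphaScreen after 30 min at room temperature.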
VACV mCherry inh – vaccinia inhibition (mCherry reporter); AID 720579; Potency, µM (highest dose often 36.5 µM), inactives show at the top dose activity change, negative = inhibition, actives largely listed as inhibitors; actives 0.63% (n = 310,000); Vaccinia virus mCherry reporter infection, fluorescence; calls by dose curve; tested in A549 cells; also: nearly all actives have a fitted effect of over 35% in size
Numbers without * were called inactive; i = inactive; ? = inconclusive; nt = no result shown; [ ] = remark or other dose. In the library only some 8.7% were active in any assay of this set; here they are far more common. Unless noted, calls follow the shape of the dose curve; as a rule, active = well fitted curve in the direction sought with a large enough effect; inconclusive = small, poorly fitted or top-dose-only effect, or another doubt; inactive = no such curve, though single readings can be large; an effect the other way counts as inactive or inconclusive. Unless noted, % is scaled to controls: 0 for no effect and ±100 for the full control effect; potency is read from the fitted curve at half-maximal effect.

SMILES	Pf growth 48h	Pf growth 96h	VACV Venus inh	AMA1 RON2 block	VACV mCherry inh
CCc1ccc(NC(=O)C2CCN(S(=O)(=O)c3c(C)noc3C)CC2)cc1	-7.6%	5.86µM*	-5.4%	6.3%	-10.9%
O=C(CCCOc1ccc(Cl)cc1Cl)Nc1cc(S(=O)(=O)N2CCOCC2)ccc1N1CCOCC1	nt	nt	-20.6%	-3.3%[11.6 µM]	-21.4%
Cn1c(SCc2cccc([N+](=O)[O-])c2)nc2c(c1=O)SCC2	?	3.7µM*	-8.2%	?	?
Cc1ccc(NC(=O)C(=O)NCCCN2CCOCC2)cc1C	nt	nt	-1.6%	nt	0.3%
CCN1CCN(c2ccc(S(=O)(=O)N3CCOCC3)cc2NC(=O)c2ccc(OCC(C)C)cc2)CC1	nt	nt	nt	-9.0%	nt
COc1ccc(-c2nc3ccccc3n3c(-c4cccc(C)c4)c4c(=O)n(C)c(=O)n(C)c4c23)cc1OC	nt	nt	-8.0%	nt	-17.2%
COc1cc(C(=O)N/N=C/c2ccc(OC(=O)c3ccccc3)c(OC)c2)ccc1O	-5.1%	9.28µM*	-14.3%	-21.6%	-11.0%
CC1=C(C(=O)Nc2ccccc2)C(c2ccco2)C(C#N)=C(SCC(=O)OC(C)C)N1 (centres undefined)	2.33µM*	7.38µM*	nt	-4.3%	nt
CCNc1nc(OC)nc(Oc2ccc(=O)n(-c3ccccc3)n2)n1	0.928µM*	0.2%[5.75 µM]	-8.3%	14.9%	-13.0%
O=C(c1nc2ccccn2c1CNCCCn1ncc2ccccc21)N1CCOCC1	7.2%	?	nt	6.3%	nt
CCC(C)Nc1nc(N)c([N+](=O)[O-])c(Nc2ccccc2OC)n1 (centres undefined)	11.7µM*	10.4µM*	-16.3%[7.34 µM]	-9.1%	-3.7%[7.34 µM]
CCOC(=O)c1c(NC(=O)c2ccc(S(=O)(=O)N(CC(C)C)CC(C)C)cc2)sc2c1CCN(CC)C2	nt	nt	-12.1%	nt	-1.3%
CC(C)CCN1C(=O)N(c2ccccc2)C(=O)C1CC(=O)Nc1ccc(Cl)cc1 (centres undefined)	nt	nt	-4.1%	nt	-7.3%
CCOc1cc(C2C(C#N)=C(N)Oc3n[nH]c(CC)c32)ccc1OCCN1CCOCC1 (centres undefined)	?	9.28µM*	7.7%	-2.5%	-9.9%
Cc1cc(C)c2nc(/N=C(\N)NC(=O)c3ccccc3)nc(C)c2c1	?	?	-9.7%	19.6%	-16.1%
CCC(C)NC(=O)CSc1ccc(Cl)cc1 (centres undefined)	53.2%	3.29µM*	-4.3%	?	1.8%
CCOc1ccc(NC(=O)CSc2nnc3c(n2)[nH]c2ccc(S(=O)(=O)N4CCCCC4)cc23)cc1	nt	nt	-15.2%	nt	-25.4%
CCCn1c(C(C)Nc2nc(-c3cc(Cl)c(N)c(Cl)c3)cs2)nc2cc(Cl)c(N3CCCCC3)cc21 (centres undefined)	?	7.38µM*	-5.6%	33.8%	?
CC(C)(C)NC(=O)c1cc(C(C)(C)C)c(O)c(C(C)(C)C)c1	?	9.28µM*	-7.1%	-3.7%	i
S=C(NCc1ccco1)N1CCN(c2ccc(Cl)cc2)CC1	-9.5%	?	-19.6%	6.2%	?
Cc1cc(C)cc(N2Cc3ccccc3C2)c1	nt	4.15µM*	-6.8%	-3.5%	12.6%
CCC(=O)N(CCC(c1ccco1)c1ccccc1OC)Cc1cccs1 (centres undefined)	nt	10.4µM*	nt	-17.2%	nt
CCOC(=O)CN1C(=O)C(Sc2n[nH]c(-c3cccc(C)c3)n2)CCc2ccccc21 (centres undefined)	13.1µM*	9.28µM*	-21.8%	-4.8%	?
CCOC(=O)c1c(Oc2ccc(C(=O)OC)cc2)nnc(-c2ccccc2)c1-c1ccccc1	nt	nt	-0.8%	nt	-9.9%
COc1ccc(-n2c(C)cc(/C=N/Nc3nnc(C)n3N)c2C)cc1	?	72.8%	?	-9.3%	11.2µM*
SMILES	Pf growth 48h	Pf growth 96h	VACV Venus inh	AMA1 RON2 block	VACV mCherry inh
CCCC(=O)N/C(N)=N/c1nc(C)c2ccccc2n1	?	1.85µM*	-47.4%	-18.0%	-16.0%
O=S(=O)(Nc1ccc(F)c(Cl)c1)c1ccc(Br)s1	nt	nt	-6.8%[7.34 µM]	nt	-9.3%[7.34 µM]
CCc1ccc(/C=C2\SC(=S)N(CCCC(=O)N3CCN(C)CC3)C2=O)cc1	nt	nt	28.2µM*	?	?
CCOc1ccccc1N(CC(=O)Nc1ccc(OC)c(Cl)c1)S(=O)(=O)c1ccccc1	nt	nt	-6.2%	nt	-15.9%
O=C(N/N=C/c1ccc(O)c([N+](=O)[O-])c1)c1ccncc1	18.7%	1.9%	nt	49.6%	nt
Cc1csc(N2CCN(c3cc4nc(-c5ccncc5)[nH]c4cc3Cl)CC2)n1	?	?	-2.1%	-5.1%	-11.2%
CCN(CC)CCNC(=O)CS(=O)Cc1nc(-c2ccccc2Cl)oc1C (centres undefined)	2.1%	10.4µM*	nt	-1.9%	nt
